# Laboratory results published in the supplement of paper PMC6555819.
# Assays:
# Experiment in all cases: PBM binding z-score (relative to random genomic background probes); higher = stronger binding; sequences stand for … in GC…GCGATTGACAGCGTAGAATGAAGG
# [1] = test system: PPARg:RXRa DBDmut IVT, anti-RXR (DBD mutation: RXRa K156A/R161A, NR concentration 270 nM, RXRa partner concentration 90 nM)
# In short: (§1)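 Antibodies against each partner of ligand-free nuclear receptor dimers (one per run) detected binding on custom Agilent 4×180K protein-binding microarrays after 1 h incubation. The double-stranded probes had 34-nt variable regions carrying direct-repeat seeds, single-nucleotide variants, half-site ablations and random human genomic background sequences. Binding z-scores, from regression-normalized fluorescence, use the random background probes as reference.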
# [2] = test system: PPARg:RXRa IVT, anti-PPARg (NR concentration 270 nM, RXRa partner concentration 90 nM)
# In short: as §1
# [3] = test system: PPARg DBDmut:RXRa IVT, anti-PPARg (DBD mutation: PPARg1 K132A/R137A, NR concentration 270 nM, RXRa partner concentration 90 nM)
# In short: as §1
# [4] = test system: PPARg DBDmut IVT, anti-PPARg (DBD mutation: PPARg1 K132A/R137A, NR concentration 270 nM)
# In short: as §1
# [5] = test system: PPARg homodimer (NR concentration 180 nM)
# In short: as §1
# [6] = test system: PXR:RXRa (NR concentration 270 nM, RXRa partner concentration 90 nM)
# In short: as §1
# [7] = test system: PXR homodimer (NR concentration 270 nM)
# In short: as §1
# [8] = test system: RARa:RXR (NR concentration 270 nM, RXRa partner concentration 90 nM)
# In short: as §1
# [9] = test system: RARa homodimer (NR concentration 270 nM)
# In short: as §1
# [10] = test system: RARb:RXRa (NR concentration 270 nM, RXRa partner concentration 90 nM)
# In short: as §1
# [11] = test system: RARb homodimer (NR concentration 270 nM)
# In short: as §1
# [12] = test system: RARg:RXRa (NR concentration 270 nM, RXRa partner concentration 90 nM)
# In short: as §1
# [13] = test system: RARg homodimer (NR concentration 270 nM)
# In short: as §1
# [14] = test system: RXRa DBDmut IVT, anti-RXR (DBD mutation: RXRa K156A/R161A, NR concentration 90 nM)
# In short: as §1
# [15] = test system: RXRa homodimer (NR concentration 180 nM)
# In short: as §1
# [16] = test system: THRa:RXRa (NR concentration 90 nM, RXRa partner concentration 90 nM)
# In short: as §1
# [17] = test system: THRa homodimer (NR concentration 90 nM)
# In short: as §1
# [18] = test system: VDR homodimer (NR concentration 270 nM)
# In short: as §1
Sequence,PBM binding z-score [1],PBM binding z-score [2],PBM binding z-score [3],PBM binding z-score [4],PBM binding z-score [5],PBM binding z-score [6],PBM binding z-score [7],PBM binding z-score [8],PBM binding z-score [9],PBM binding z-score [10],PBM binding z-score [11],PBM binding z-score [12],PBM binding z-score [13],PBM binding z-score [14],PBM binding z-score [15],PBM binding z-score [16],PBM binding z-score [17],PBM binding z-score [18]
GATACAGGGTAAGCTAGAGGCCAGAGTATGGAAA,0.227,0.424,-0.118,-0.173,-0.435,-0.38,-0.17,-0.0414,-0.543,0.634,0.413,0.988,0.547,-0.967,0.303,0.219,-0.653,-0.382
ACAGACAGGTGATGAAGTTAACTCAGGCTATCAT,-0.14,0.266,0.864,0.239,0.153,0.166,0.125,0.133,0.502,-0.00565,0.22,-0.00666,0.328,-0.128,0.00488,1.38,-0.0538,0.197
TCTAGTTGGGCAAAGGTCACACACTCGAAATGCG,2.75,5.71,0.687,1.14,5.11,5.64,1.26,6.56,2.44,5.1,5.01,6.49,5.87,1.44,7.41,3.99,1.54,2.26
ATACCAAGGTGACCGTGAGGTCGTTGATACTAAC,1.21,2.77,0.39,0.266,1.4,3.8,1.45,3.05,0.22,2.46,2.9,3.36,1.96,0.82,2.27,3.74,3.08,2.81
CCAGACAGGTGAGAAGGTAACACAGCCTCGATTA,1,0.723,-0.672,-0.419,0.988,-0.0224,0.73,0.409,0.978,0.799,1.03,0.858,0.833,0.148,0.73,0.62,0.195,0.124
CGAACTAGATCATTGACAGGACAGTGAATAGTAA,1.8,0.856,0.569,0.266,0.538,0.285,-0.0589,0.3,0.92,0.0179,0.278,0.201,0.25,0.0168,0.337,0.239,0.557,0.205
CGAACTAGGTTAAGGACAGTGAATCTCCGCACGC,6.49,5.67,0.439,1.14,1.07,-0.145,0.015,0.949,-0.21,1.47,1.1,0.615,0.965,0.432,0.533,3.11,3.05,-0.012
TGAATGAGGTTAAAGTTCAGGGAACGTGGCGTCG,2.35,5.08,1.25,1.55,1.98,5.23,0.746,6.19,0.262,3.63,3.35,4.76,2.66,1.93,6.97,3.63,0.772,2.62
ATCTCTAGGTAACACGTTCAGTGAAAGAGAGGAC,3.45,3.05,1.75,1.04,0.135,0.0713,0.206,0.208,0.489,0.552,0.49,0.475,0.586,-0.0545,0.391,0.954,0.748,0.453
ACTAGTTGGTCATCTGAGGTCACACACAATTCGG,2.52,3.08,1.2,0.851,3.6,5.61,2.26,4.86,1.05,3.69,4.29,4.22,4.23,1.93,4.26,5.17,5.44,4.23
ATAGGTAGGTTATCGGGTCATTCAGTTTGCGCAT,4.9,5.09,1.49,1.46,2.74,3.9,7.44,3.76,2.57,2.62,3.33,3.46,2.72,1.53,3.29,3.41,3.2,4.02
GCTATCAGGCCATTTGGGTCACTCAATGACGGGC,2.06,2.59,-0.109,-0.362,0.448,1.01,0.354,1.2,-0.0153,1.87,2.39,1.19,1.66,0.754,0.858,2.55,1.57,0.781
TCGGGTAGGTTACCAATGGGGCATTCAGCTTTCT,1.78,1.82,0.338,-0.222,0.725,0.647,-0.198,0.735,0.0772,1.41,1.04,1.63,0.754,0.101,0.683,0.482,0.377,0.0681
TAGCCTAGGTCATGGGCCAGTACACCACGCGAAC,1.78,3.17,1.24,-0.494,1.72,1.62,-0.215,2.77,0.343,3.92,2.88,4.3,4.65,0.275,3.7,2.99,1.48,0.985
ACTAGTTGGTCAGCTTAGGTCACACACAATTCGG,1.43,1.87,0.8,0.659,1.88,2.67,0.251,2.57,1.13,2.65,3.68,2.59,3.19,0.83,1.69,4.33,3.55,0.863
